Here are results for 8 molecules from PubChem BioAssay (NCI).

What all share (assay): NCI-60 one-dose screen, 48 h (100 = growth as untreated, 0 = no growth, -100 = all killed)
Holding throughout (settings): 10 µM unless noted

Assay [1] deals with NCI-H23 lung.
The subject of assay [2] is NCI-H322M lung.
In assay [3] the test system is HOP-62 NSCLC.
The test system of assay [4] is NCI-H460 lung.
The subject of assay [5] is HOP-92 NSCLC.
Assay [6] concerns NCI-H522 lung.
The test system of assay [7] is A549/ATCC NSCLC.
Assay [8] concerns 786-0 renal.
In assay [9] the test system is COLO 205 colon.
The subject of assay [10] is DU-145 prostate.
Assay [11] deals with K-562 leukemia.
The subject of assay [12] is MALME-3M melanoma.
The subject of assay [13] is MDA-MB-231 breast.
The subject of assay [14] is RXF 393 renal.
Assay [15] concerns SF-268 CNS.
In assay [16] the test system is SF-295 CNS.
The subject of assay [17] is SF-539 CNS.
Assay [18] deals with UACC-257 melanoma.
In assay [19] the test system is M14 melanoma.
Assay [20] concerns HCT-15 colon.

Compounds without any hit were thinned out: in the full panel of roughly 83,000, 20% have a hit.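 Method: cells in 96-well plates; compound added at one concentration; 48 h incubation; percent growth measured; values under 10 scored active.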 Unmarked numbers belong to inactive results. Calls of active or inactive are those of the source.

For the molecule `N#Cc1c(N)nc2c(c1N)C(c1ccc(F)cc1)c1ccc(N)cc1O2` (stereo not given), the growth was 117% in assay [1]; 150% in assay [2]; 113% in assay [3]; 110% in [4]; 97.2% in [5]; 86.4% in assay [6]. Besides, the growth in assay [7] was 101%; in assay [8], 92.3%; in [9], 124%; in assay [10], 110%; in assay [11], 104%; in assay [12], 136%. Besides, the growth in assay [13] is 118%; in assay [14] it was 92.3%; in assay [15], 105%; in [16] it was 83.1%; in assay [17], 103%; in assay [18], 102%. Further, the growth in [19] was 111%; in [20], 100%.

In the case of `Nc1ccc(-n2c(=O)oc3ccc(Cl)cc3c2=O)c(Cl)c1`, the growth in [1] was -4.26% (active); in assay [2] it was -2.46% (active); in assay [3], -6.88% (active); in [4] it was 2.28% (active); in assay [5] it was -13.1% (active); in assay [6], -20.1% (active). In addition, the growth in assay [7] is 6.26% (active); in assay [8], -33.5% (active); in assay [9], -27.4% (active); in assay [10], 9.79% (active); in assay [11], 7.44% (active); in assay [12], -29.6% (active). For the same molecule, the growth in assay [13] was -25.6% (active); in [14], -6.99% (active); in [15] it was 3.88% (active); in assay [16], -58% (active); in assay [17], -5.36% (active); in [18] it was -21.1% (active). Moreover, the growth is -11.2% (active) in assay [19] and 1.16% (active) in [20].

Take `CCOC(=O)CSc1c(-c2ccccc2)c2cc(Cl)ccc2[nH]c1=O`: the growth was 101% in assay [1]; 94.9% in assay [2]; 94.5% in [3]; 101% in [4]; 100% in [5]; 91.2% in assay [6]. For the same molecule, the growth in [7] was 102%; in assay [8], 97.1%; in assay [9], 110%; in assay [10], 103%; in assay [11], 84.1%; in assay [12], 114%. Besides, the growth in [13] is 104%; in assay [14] it was 103%; in assay [15] it was 102%; in [16], 69.6%; in assay [17], 107%; in assay [18] it was 120%. For the same molecule, the figures for the growth in assay [19] and in [20] were 104% and 91.7%, respectively.

As to `COC(=O)/C(CCC=C(C)C)=C1\[C@@H](OC(C)=O)C[C@@]2(C)[C@H]1CC(=O)[C@H]1[C@@]3(C)CC[C@H](NCc4ccccc4)[C@@H](C)[C@@H]3CC[C@@]12C`, the growth is 93.4% in assay [1]; 103% in assay [2]; 87.3% in [3]; 88.8% in assay [4]; 49.7% in assay [5]; 108% in assay [6]. Moreover, the growth in assay [7] is 81.7%; in assay [8] it was 65.9%; in assay [9] it was 60%; in assay [10] it was 96.5%; in assay [11], 28.8%; in assay [12] it was 92.5%. The growth in [13] is 90.5%; in assay [14], 69.4%; in [15] it was 79.6%; in [16] it was 98.2%; in [17], 82.9%; in assay [18], 99.7%. Moreover, the growth in assay [19] is 89.7%; in assay [20], 72.1%.

Consider `CN1C(=O)N(C)C2C1NN=c1s/c(=C\c3ccc([N+](=O)[O-])cc3)c(=O)n12` (stereo not given), for which the growth is 87.3% in [1]; 85.4% in assay [2]; 68.9% in [3]; 32% in assay [4]; 77.6% in assay [5]; 43.6% in assay [6]. In addition, the growth in assay [7] is 59.9%; in assay [8], 64.4%; in assay [9], 56.7%; in assay [10], 77.4%; in assay [11], 22%; in assay [12], 65.9%. The growth is 75.1% in assay [13]; 78.6% in assay [14]; 77.1% in assay [15]; 40.8% in [16]; 54.7% in [17]; 63.6% in [18]. The growth in assay [19] is 51.2%; in [20], 37.6%.

In the case of `COc1c(B(O)O)cccc1-c1nc2ccc3[nH]ncc3c2c2c1C1CCC2C1` (stereo not given), the growth was 85.1% in assay [1]; 84.2% in assay [2]; 65.7% in assay [3]; 51% in assay [4]; 108% in assay [5]; 59.5% in assay [6]. The growth in [7] is 26.6%; in assay [8], 52.6%; in assay [9], 50.4%; in [10] it was 72.3%; in [11], 55.6%; in assay [12], 136%. The growth was 71.2% in [13]; 28.5% in assay [14]; 67.4% in assay [15]; 86% in [16]; 28% in assay [17]; 101% in assay [18]. Also, the growth in [19] is 84%; in assay [20], 49.6%.

On to `COc1cc(NC(=O)CCSc2nc3ccccc3c(=O)n2CCc2ccccn2)cc(OC)c1OC`, for which the growth in [1] was 88.3%; in [2], 88.8%; in [3], 85.7%; in [4], 83.5%; in [5] it was 89.1%; in assay [6] it was 25%. Besides, the growth is 84% in assay [7]; 84.3% in assay [8]; 115% in assay [9]; 103% in assay [10]; 94.8% in assay [11]; 59% in [12]. The growth in [13] was 80.2%; in assay [14] it was 75.2%; in assay [15], 80.8%; in assay [16], 88.4%; in assay [17], 73.7%; in assay [18] it was 93.2%. Further, the growth in [19] is 103%; in assay [20] it was 96.4%.

In the case of `Oc1ccc(-c2nc(-c3ccc4oc5ccc(-c6[nH]c(-c7ccc(O)cc7)nc6-c6ccccc6)cc5c4c3)c(-c3ccccc3)[nH]2)cc1`, the growth is 43.9% in [1]; 78.6% in [2]; 73.3% in [3]; 59.1% in assay [4]; 25.7% in assay [5]; 59.4% in assay [6]. Besides, the growth was 65.8% in assay [7]; 86.4% in [8]; 53.8% in assay [9]; 89% in assay [10]; 22.7% in [11]; 43.1% in assay [12]. For the same molecule, the growth in assay [13] is 59.5%; in [14] it was 84.9%; in assay [15], 63.5%; in assay [16] it was 15.6%; in assay [17], 79.4%; in [18] it was 34.5%. The growth is 65.5% in assay [19] and 78.8% in assay [20].
